APP transl inh = APP translation inhibition | actives 0.82% (n = 190,000) | SH-SY5Y APP 5'UTR-luciferase reporter, luminescence | inhibition, % at 2 µM | AID 1285;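 active means inhibition above a set limit, derived from the sample mean plus 3 SD, cut at about 45% in these data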
aSyn UTR inh = 5' untranslated region of α-synuclein, MLPCN primary screen; alpha-synuclein 5'UTR reporter, inhibitor activity; inhibition, % (tested at 7.5 µM); actives 0.82% (n = 300,000); AID 1813; in the data active means inhibition above about 60%;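 further: H4 neuroglioblastoma cells stably carrying SNCA 5'UTR luciferase fusion; 0% = DMSO wells and 100% = positive control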
Ba/F3 V617F tox = reduce viability of Ba/F3 cells dependent on JAK2V617F | Ba/F3 EpoR-JAK2V617F viability, ATP luminescence | inhibition, % at 5.6 µM | actives 1.1% (n = 220,000) | AID 1446;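 active means inhibition above the campaign mean plus 3 SD over all tested compounds, cut at about 24% in these data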;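 further: cytokine-independent growth of Ba/F3 cells driven by EpoR plus mutant JAK2; 0% = DMSO-treated cells and 100% = JAK inhibitor I control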
IEC-6 tox = IEC-6 cytotoxicity, counter-screen for KLF5 inhibitors; AID 1825; luminescence viability; inhibition, % at 5 µM; actives 0.78% (n = 290,000); in the data active means inhibition above about 22%;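 further: 0% = plate median of test compound wells and 100% = cytotoxic reference compound wells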
KLF5 inhibitor = kruppel-like factor 5 inhibition. AID 1700. inhibition, % at 5 µM. DLD-1 KLF5 promoter-luciferase reporter, luminescence. actives 0.23% (n = 290,000);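 active means inhibition above a per-plate limit of that plate's mean compound inhibition plus 3 SD, cut at about 60% in these data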;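 further: 0% = DMSO wells and 100% = LY294002 at 200 µM; higher means less KLF5 promoter-driven luciferase light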
BaF3 tox = counter-screen for JAK2V617F inhibitors: parental Ba/F3 viability inhibitors; CellTiter-Glo ATP luminescence; AID 1486; inhibition, % at 5.6 µM; actives 1.1% (n = 220,000);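 active means inhibition above a per-campaign cutoff, the mean inhibition of all tested compounds plus 3 SD, cut at about 27% in these data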;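 further: 0% = DMSO wells and 100% = JAK Inhibitor I control wells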
* = called active by the depositor. Sampled rows, rich in hits. Any-hit rate of the full collection: about 2.2%.

For CC(NC(=O)CCn1nc(-c2ccc(Cl)cc2)ccc1=O)c1ccccc1 (stereo unspecified) the results were APP transl inh -7.2, aSyn UTR inh -10.4, Ba/F3 V617F tox 2.2, IEC-6 tox -1.8, KLF5 inhibitor 21.1 and BaF3 tox 6.5.
Screening Oc1[nH]c2c(Cl)cc(Cl)cc2c1N=NC(=S)NCC1CCCO1 (stereo unspecified) returned APP transl inh 36.9, aSyn UTR inh 79.3*, Ba/F3 V617F tox 5.6, IEC-6 tox 7.0, KLF5 inhibitor -10.0 and BaF3 tox 6.7.
For CN1/C(=C\C=N\NC(=O)c2cccnc2)C(C)(C)c2ccccc21 the results were APP transl inh 19.2, aSyn UTR inh -3.5, Ba/F3 V617F tox 37.5*, IEC-6 tox 1.1, KLF5 inhibitor -5.8 and BaF3 tox 42.9*.
`COc1ccc(Br)cc1/C=N/NC(=O)c1ccc(COc2ccc3c(c2)CCC3)o1` gave APP transl inh -3.8, aSyn UTR inh -42.2, Ba/F3 V617F tox -2.3, IEC-6 tox 2.5, KLF5 inhibitor -48.1 and BaF3 tox -0.1.
For CCCOc1cccc(-c2cc(C(=O)NNC(=S)NCC)c3ccccc3n2)c1 the results were APP transl inh 53.1*, aSyn UTR inh -114.2, Ba/F3 V617F tox 1.7, IEC-6 tox 2.9, KLF5 inhibitor -30.3 and BaF3 tox 3.3.
Screening O=C(CN1CCC(C(=O)c2ccc(F)cc2)CC1)Nc1ccccc1Cl returned aSyn UTR inh 2.2, IEC-6 tox -2.4 and KLF5 inhibitor -11.6.
For Cc1noc(C)c1S(=O)(=O)N1CCC(C(=O)Nc2ccccn2)CC1 the results were APP transl inh 10.7, aSyn UTR inh 10.0, Ba/F3 V617F tox 1.9, IEC-6 tox 2.2, KLF5 inhibitor -16.4 and BaF3 tox 39.6*.
Screening COc1ccc(CN2CCCC(C(=O)c3cccc(OC(C)C)c3)C2)cc1Cn1cccn1 (stereo unspecified) returned APP transl inh -3.6, aSyn UTR inh 1.2, Ba/F3 V617F tox -1.4, IEC-6 tox -7.5, KLF5 inhibitor -43.1 and BaF3 tox 6.1.
`CN1/C(=C\C=N\NC(=O)c2ccc(O)cc2)C(C)(C)c2ccccc21` gave APP transl inh -0.6, aSyn UTR inh 8.5, Ba/F3 V617F tox 36.5*, IEC-6 tox 3.3, KLF5 inhibitor -10.0 and BaF3 tox 42.3*.
For Cc1cc(C)n(-c2ccc3cccc(NS(C)(=O)=O)c3n2)n1 the results were APP transl inh -17.9, aSyn UTR inh 90.2*, Ba/F3 V617F tox -4.9, IEC-6 tox -0.8, KLF5 inhibitor 1.6 and BaF3 tox 0.7.
For Oc1c(C(c2ccccc2Cl)N2CCCC2)ccc2cccnc12 (stereo unspecified) the results were APP transl inh 7.2, aSyn UTR inh 97.3*, Ba/F3 V617F tox 82.7*, IEC-6 tox 12.3, KLF5 inhibitor 73.3* and BaF3 tox 68.4*.
`Cc1cc(SCC(=O)OC(C)C(=O)N(C)c2ccccc2)nc2ccccc12` (stereo unspecified) gave aSyn UTR inh -1.8.
`CCOc1ccc(-c2nc(CSCC(=O)N3CCN(c4cccc(OC)c4)CC3)c(C)o2)cc1` gave aSyn UTR inh 68.5*, Ba/F3 V617F tox -4.3, IEC-6 tox -2.2, KLF5 inhibitor -14.6 and BaF3 tox 5.2.
For O=C1CCC2S/C(=C/Nc3ccc(C(F)(F)F)cc3)C(=O)N12 (stereo unspecified) the results were APP transl inh 71.9*, aSyn UTR inh 99.4*, Ba/F3 V617F tox -1.7, IEC-6 tox 6.6, KLF5 inhibitor 40.2 and BaF3 tox 7.2.
For BrC(/C=C\c1ccccc1)=N/Nc1nc(N2CCOCC2)nc(N2CCOCC2)n1 the results were APP transl inh 27.0, aSyn UTR inh -27.2, Ba/F3 V617F tox -1.2, IEC-6 tox -4.1, KLF5 inhibitor -19.2 and BaF3 tox -1.7.
Cc1nc2cc(N3CCCCC3)c(NC(=O)c3ccncc3)cc2c(=O)n1Cc1ccc(Cl)cc1 was read as aSyn UTR inh 61.8*, Ba/F3 V617F tox -4.0, IEC-6 tox 0.6, KLF5 inhibitor -16.6 and BaF3 tox 0.1.
For CCCCOc1ccccc1C1CC(=O)NC2=C1C(=O)CCC2 (stereo unspecified) the results were APP transl inh 87.6*, aSyn UTR inh 93.8*, Ba/F3 V617F tox 82.4*, IEC-6 tox 84.3*, KLF5 inhibitor 57.2 and BaF3 tox 82.9*.
Cc1nn(Cc2ccccc2Cl)c2sc(C(=O)Nc3nccs3)cc12 was read as APP transl inh 16.7, aSyn UTR inh 6.1, Ba/F3 V617F tox 2.2, IEC-6 tox -3.5, KLF5 inhibitor -24.4 and BaF3 tox 4.7.
Screening COc1ccc(S(=O)(=O)N2CCNC(=O)C2)cc1Br returned APP transl inh -16.7, aSyn UTR inh -4.6, Ba/F3 V617F tox -2.0, IEC-6 tox -1.1, KLF5 inhibitor -7.6 and BaF3 tox 0.5.
`CSc1ccc(Cl)c(C(=O)Nc2ccc(Cl)cn2)c1` gave APP transl inh 23.6, aSyn UTR inh 31.2, Ba/F3 V617F tox 3.0, IEC-6 tox 3.3, KLF5 inhibitor -5.3 and BaF3 tox 3.0.
`COc1cc(OC)c(C2N(C)c3ccccc3N2C)cc1OC` gave APP transl inh -10.8, aSyn UTR inh -6.0, Ba/F3 V617F tox 53.1*, IEC-6 tox -2.2, KLF5 inhibitor 23.7 and BaF3 tox 58.8*.
`COC(=O)c1ccc(-n2c(C)cc(C(=O)CSc3cccc[n+]3[O-])c2C)cc1` gave APP transl inh -13.0, aSyn UTR inh -5.9, Ba/F3 V617F tox 0.3, IEC-6 tox 7.5, KLF5 inhibitor 6.4 and BaF3 tox 2.1.
For CC(/C=N/NC(=O)c1ccccc1C)=C\c1ccccc1 the results were aSyn UTR inh -136.3.
Screening COc1ccc2nc(NC(=O)c3cccc(OCc4c(C)noc4C)c3)sc2c1 returned APP transl inh 86.1*, aSyn UTR inh -57.2, Ba/F3 V617F tox -1.1, IEC-6 tox 5.5, KLF5 inhibitor -2.7 and BaF3 tox 3.1.
`Cc1nn2c(NCc3ccccn3)cc(C(C)C)nc2c1-c1ccccc1` gave aSyn UTR inh 31.9, Ba/F3 V617F tox -1.4, IEC-6 tox -9.0, KLF5 inhibitor 7.4 and BaF3 tox -2.2.
COc1c[nH]n(-c2ccccc2)c(=O)c1=O was read as aSyn UTR inh 7.0.
Screening CC(C)c1ccc2[nH]c(O)c(N=NC(=O)c3cccc(S(=O)(=O)Nc4ccc(Cl)cc4)c3)c2c1 returned APP transl inh 6.1, aSyn UTR inh 79.4*, Ba/F3 V617F tox 3.5, IEC-6 tox 0.7, KLF5 inhibitor -20.9 and BaF3 tox 5.0.
For Cn1c2ccccc2c(=O)c2cc(C#CC3(O)CCCCC3)ccc21 the results were aSyn UTR inh 76.9*, IEC-6 tox 10.8 and KLF5 inhibitor 59.3.
For Cc1ccc(NC(=O)c2ccc(S(=O)(=O)N3CCOCC3)cc2)c(C)c1 the results were aSyn UTR inh 4.3, IEC-6 tox -1.7 and KLF5 inhibitor -28.0.

Screening results (PubChem)
